# Measurements reported in PubChem BioAssay (NCATS).
# Values joined by “and” are separate entries in the source; they are usually repeats but may differ in a detail not shown here. Equal entries are not always repeated. Active and inactive are the calls of the source. Unless noted, calls come from the whole dose curve; as a rule, active = well fitted curve in the direction sought with a large enough effect; inconclusive = small, poorly fitted or top-dose-only effect, or another doubt; inactive = no such curve, though single readings can be large; an effect the other way counts as inactive or inconclusive.
# What was measured:
# [1] = target: Estrogen receptor (Homo sapiens) (UniProt P03372); test: qHTS assay for small molecule antagonists of estrogen receptor alpha signaling (AID 588513; active = well fitted curve in the direction sought with a large enough effect in the signal ratio, with a control signal flat, not every such curve was filed as active; inconclusive = small, poorly fitted or top-dose-only effect, or effect the other way, or a change in a side signal; inactive = no such curve, though single readings can be large or run the other way; the % refers to the signal ratio; note: potency is the fitted concentration of half-maximal effect)
# How it was run: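 ER-alpha-UAS-bla GripTite HEK 293 cells in 2% charcoal/dextran-treated FBS medium; compounds titrated (1:2, duplicate), then stimulated with 0.5 nM 17-beta-estradiol for 18 h at 37C. CCF4 beta-lactamase fluorescence; Hill-fit IC50 and efficacy.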
# [2] = target: Glucocorticoid receptor (Homo sapiens) (UniProt P04150); test: qHTS assay for small molecule agonists of glucocorticoid receptor signaling (AID 588532; active = well fitted curve in the direction sought with a large enough effect in the signal ratio, with a control signal flat; inconclusive = small, poorly fitted or top-dose-only effect, or a change in a side signal; inactive = no such curve, though single readings can be large or run the other way; the % refers to the signal ratio;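 note: 100% = dexamethasone at 0.1 µM and 0% = DMSO only wells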); conditions: HeLa MMTV-bla, beta-lactamase ratio, agonist, 18 h; stronger effect = higher value; percent of dexamethasone control, DMSO zero
# How it was run: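 Stimulation of a glucocorticoid response element-driven beta-lactamase gene was measured in HeLa cells. Responses were scaled between DMSO basal and 0.1 uM dexamethasone, then fitted for half-maximal stimulation.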
# [3] = target: Vitamin D3 receptor (Homo sapiens) (UniProt P11473); test: qHTS assay for small molecule antagonists of vitamin D receptor signaling (AID 588541; calls by dose curve;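 note: receptor activated by calcitriol during compound treatment; % is set by controls: 0 for no effect and ±100 for the full control effect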)
# How it was run: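 VDR-UAS-bla HEK293T cells (2000/well, 2% charcoal-stripped FBS) were treated with titrated compounds plus 1-alpha,25-dihydroxyvitamin D3 (50 nM or 3 nM final) for 16 h at 37 C. CCF4 beta-lactamase fluorescence was read; Hill fits gave IC50.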
# [4] = qHTS assay for environmental chemicals that activate the Aryl hydrocarbon Receptor (AhR) signaling pathway (AID 651777); conditions: 1A2-DRE human hepatoma cells, luciferase, 24 h; activation: stronger effect = higher value; note: nearly all actives have a fitted effect of over 15% in size; note: potency is the fitted concentration of half-maximal effect; for activation: % of control where 0% means no effect
# How it was run: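 Human hepatoma 1A2-DRE cells stably carrying a DRE/CYP1A2 promoter–luciferase reporter, 1,200 cells/well, exposed to compound 24 hr at 37 C. Luciferase read by One-Glo luminescence after 30 min at room temperature; increased signal marks AhR activation.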
# [5] = target: Peroxisome proliferator-activated receptor alpha (Homo sapiens) (UniProt Q07869); test: qHTS assay for small molecule agonists of the peroxisome proliferator-activated receptor alpha (PPARalpha) signaling pathway (AID 651778); conditions: PathHunter PPARalpha complementation, chemiluminescence, 6 h; stronger effect = higher value; note: % of control where 0% means no effect
# How it was run: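 Cells plated at 2,000/well and held overnight at 37 C, 5% CO2, then compound added by pin tool for 6 hr; after PathHunter detection reagent and 60 min at room temperature, chemiluminescence from enzyme complementation was read.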
# [6] = qHTS assay for small molecule agonists of the antioxidant response element (ARE) signaling pathway measured by Nrf2-dependant transcriptional activity - cell viability counter screen (AID 720653; active = well fitted curve in the direction sought with a large enough effect in the repeat runs; inconclusive = weak or mixed curves; inactive = no such curve, though single readings can be large; an effect the other way counts as inactive or inconclusive; note: % is set by controls: 0 for no effect and ±100 for the full control effect); conditions: ARE-bla HepG2 viability, CellTiter-Glo ATP luminescence, 16 h; max response: stronger effect = lower value
# How it was run: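 ARE-bla HepG2 cells (2,000/well) rested 5 hrs at 37C/5% CO2, then exposed to compounds in DMSO for 16 hrs. Viability was read in the same wells as intracellular ATP by luminescence, 30 min at room temperature after reagent addition.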
# [7] = qHTS assay for cell viability of the p53RE-bla HCT-116 cell line (AID 743292); note: % is set by controls: 0 for no effect and ±100 for the full control effect; nearly all actives have a fitted effect of over 55% in size
# How it was run: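 CellSensor p53RE-bla HCT-116 cells (4,000/well) pre-incubated 5 h at 37 C, then exposed to compounds in DMSO for 16 h at 37 C. Viability read as ATP content by CellTiter-Glo luminescence after 30 min at room temperature.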
# [8] = qHTS profiling of the MIPE4 collection as inhibitors of Plasmodium falciparum (3D7) proliferation (AID 743344; call rule not given here;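 note: scaled between DMSO vehicle wells and 0.29 µM artemisinin as full inhibition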); conditions: P. falciparum 3D7 in erythrocytes, SYBR Green DNA fluorescence, 72 h; at 28.5 µM (top of the series) unless noted
# How it was run: (§1)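 Erythrocytes infected with P. falciparum (0.3% parasitemia, 2.5% hematocrit) incubated with compounds 72 h at 37 C, 5% CO2. Lysis with saponin/Triton buffer containing SYBR Green I, overnight at room temperature in the dark; DNA fluorescence (485/535 nm) normalised to 0.29 uM artemisinin and DMSO.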
# [9] = qHTS profiling of the MIPE4 collection as inhibitors of Plasmodium falciparum (DD2) proliferation (AID 743345; call rule not given here); conditions: P. falciparum Dd2 in erythrocytes, SYBR Green DNA, 72 h; at 28.5 µM (top of the series) unless noted
# How it was run: as §1
# [10] = qHTS profiling of the MIPE4 collection as inhibitors of Plasmodium falciparum (DD2) proliferation (Rep 2) (AID 743346; call rule not given here); conditions: P. falciparum Dd2 in erythrocytes, SYBR Green DNA, 72 h; at 28.5 µM (top of the series) unless noted
# How it was run: as §1
# [11] = target: ATP-dependent 6-phosphofructokinase (Trypanosoma brucei brucei) (UniProt O15648); test: qHTS Assay to Find Inhibitors of T. brucei phosphofructokinase: hit validation (AID 492961);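 note: luminescence reports ADP formed as PFK phosphorylates fructose-6-phosphate with ATP; % is set by controls: 0 for no effect and ±100 for the full control effect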
# How it was run: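 Reaction: 0.1 M triethanolamine pH 8.0, 5 mM MgCl2, F6P 0.5 mM, ATP 0.1 mM, PFK 1.25 nM, 45 min RT. Read-out: ADP-Glo luminescence. Analysis: concentration-response fits, classed by r2 and efficacy.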
# [12] = S16 Schwann cell viability assay (CellTiter-Glo assay) (AID 624031);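 note: cellular ATP luminescence as a viability measure; plate controls were DMSO-treated cells for no effect and cell-free wells for full effect; nearly all actives have a fitted effect of over 70% in size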
# How it was run: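 Native S16 rat Schwann cells, 500-750 cells/well in DMEM with 10% FBS, dosed with compound after overnight culture and incubated 24h at 37 degree Celsius/5% CO2. Viability by CellTiter-Glo luminescence; % activity normalized to no-cell wells and DMSO-treated cells.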
# 3D7 = test: qHTS profiling for inhibitors of Plasmodium falciparum proliferation (AID 504749); note: nearly all actives have a fitted effect of over 60% in size; note: potency is the fitted concentration of half-maximal effect; conditions: P. falciparum in erythrocytes, SYBR Green DNA, 72 h; series mostly up to 28.7 µM
# How it was run: (§2)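 Parasite proliferation within erythrocytes, 72 h exposure. Endpoint: SYBR Green I fluorescence after overnight lysis at room temperature. Controls: 0.29 uM artemisinin, DMSO.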
# CP266 = test: as above; conditions: P. falciparum in erythrocytes, SYBR Green DNA, 72 h; series mostly up to 28.7 µM
# How it was run: as §2
# FAB9 = test: as above; conditions: P. falciparum in erythrocytes, SYBR Green DNA, 72 h; series mostly up to 28.7 µM
# How it was run: as §2
# PC15 = test: as above; conditions: P. falciparum in erythrocytes, SYBR Green DNA, 72 h; series mostly up to 28.7 µM
# How it was run: as §2
# PC49 = test: as above; conditions: P. falciparum in erythrocytes, SYBR Green DNA, 72 h; series mostly up to 28.7 µM
# How it was run: as §2
# CP194 = test: as above; conditions: P. falciparum in erythrocytes, SYBR Green DNA, 72 h; series mostly up to 28.7 µM
# How it was run: as §2
# GB4 = test: as above; conditions: P. falciparum in erythrocytes, SYBR Green DNA, 72 h; series mostly up to 28.7 µM
# How it was run: as §2
# W2 = test: as above; conditions: P. falciparum in erythrocytes, SYBR Green DNA, 72 h; series mostly up to 28.7 µM
# How it was run: as §2
# Chain of Peroxisome proliferator-activated receptor alpha (Homo sapiens) (Q07869 whole entry, looked up): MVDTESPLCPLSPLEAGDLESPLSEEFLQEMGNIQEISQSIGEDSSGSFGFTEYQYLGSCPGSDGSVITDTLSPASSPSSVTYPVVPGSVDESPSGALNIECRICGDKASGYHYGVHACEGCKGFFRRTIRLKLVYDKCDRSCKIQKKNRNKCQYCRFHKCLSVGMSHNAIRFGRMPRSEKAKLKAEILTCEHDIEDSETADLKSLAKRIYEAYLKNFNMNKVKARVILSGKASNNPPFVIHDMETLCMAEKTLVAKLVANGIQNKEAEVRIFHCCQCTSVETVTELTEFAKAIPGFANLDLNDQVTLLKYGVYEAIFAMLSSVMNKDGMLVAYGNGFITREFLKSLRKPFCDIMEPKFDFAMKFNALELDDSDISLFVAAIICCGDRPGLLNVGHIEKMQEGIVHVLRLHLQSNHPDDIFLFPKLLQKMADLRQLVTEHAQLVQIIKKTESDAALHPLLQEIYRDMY
# Chain of Glucocorticoid receptor (Homo sapiens) (P04150 whole entry, looked up): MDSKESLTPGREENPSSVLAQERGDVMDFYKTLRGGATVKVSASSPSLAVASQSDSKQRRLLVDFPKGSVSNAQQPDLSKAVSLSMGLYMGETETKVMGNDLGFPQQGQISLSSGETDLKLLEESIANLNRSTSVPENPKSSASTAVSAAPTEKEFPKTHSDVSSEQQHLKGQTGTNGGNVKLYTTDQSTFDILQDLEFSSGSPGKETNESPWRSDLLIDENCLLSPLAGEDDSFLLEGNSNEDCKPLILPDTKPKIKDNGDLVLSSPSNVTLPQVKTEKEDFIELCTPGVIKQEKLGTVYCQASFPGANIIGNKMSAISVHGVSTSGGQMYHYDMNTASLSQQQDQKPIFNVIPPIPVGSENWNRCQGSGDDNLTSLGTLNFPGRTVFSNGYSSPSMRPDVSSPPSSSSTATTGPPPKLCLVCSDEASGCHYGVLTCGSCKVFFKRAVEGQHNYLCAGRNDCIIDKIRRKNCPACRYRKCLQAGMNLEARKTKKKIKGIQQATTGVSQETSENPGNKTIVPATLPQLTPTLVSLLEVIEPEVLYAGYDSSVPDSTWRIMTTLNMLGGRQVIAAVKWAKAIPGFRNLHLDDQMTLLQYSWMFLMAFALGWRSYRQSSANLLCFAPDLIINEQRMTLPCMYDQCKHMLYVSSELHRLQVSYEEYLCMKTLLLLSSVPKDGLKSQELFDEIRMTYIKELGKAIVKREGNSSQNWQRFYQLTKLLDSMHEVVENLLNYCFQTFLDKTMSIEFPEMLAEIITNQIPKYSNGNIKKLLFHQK
# Chain of Estrogen receptor (Homo sapiens) (P03372 whole entry, looked up): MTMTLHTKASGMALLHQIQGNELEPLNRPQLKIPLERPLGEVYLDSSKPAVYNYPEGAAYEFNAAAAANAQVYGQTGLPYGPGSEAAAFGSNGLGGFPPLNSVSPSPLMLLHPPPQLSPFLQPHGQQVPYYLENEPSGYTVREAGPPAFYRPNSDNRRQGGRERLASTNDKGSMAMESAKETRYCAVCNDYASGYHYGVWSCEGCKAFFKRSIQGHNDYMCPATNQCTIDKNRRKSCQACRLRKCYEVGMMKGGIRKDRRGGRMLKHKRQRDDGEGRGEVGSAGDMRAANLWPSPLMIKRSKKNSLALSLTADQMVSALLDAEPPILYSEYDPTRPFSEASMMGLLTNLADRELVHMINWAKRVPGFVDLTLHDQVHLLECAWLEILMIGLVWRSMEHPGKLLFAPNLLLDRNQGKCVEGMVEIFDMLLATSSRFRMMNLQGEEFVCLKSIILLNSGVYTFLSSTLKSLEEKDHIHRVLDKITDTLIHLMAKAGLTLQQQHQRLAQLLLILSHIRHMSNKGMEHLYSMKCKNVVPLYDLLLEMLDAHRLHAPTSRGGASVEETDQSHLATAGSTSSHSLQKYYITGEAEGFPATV
# Chain of ATP-dependent 6-phosphofructokinase (Trypanosoma brucei brucei) (O15648 whole entry, looked up): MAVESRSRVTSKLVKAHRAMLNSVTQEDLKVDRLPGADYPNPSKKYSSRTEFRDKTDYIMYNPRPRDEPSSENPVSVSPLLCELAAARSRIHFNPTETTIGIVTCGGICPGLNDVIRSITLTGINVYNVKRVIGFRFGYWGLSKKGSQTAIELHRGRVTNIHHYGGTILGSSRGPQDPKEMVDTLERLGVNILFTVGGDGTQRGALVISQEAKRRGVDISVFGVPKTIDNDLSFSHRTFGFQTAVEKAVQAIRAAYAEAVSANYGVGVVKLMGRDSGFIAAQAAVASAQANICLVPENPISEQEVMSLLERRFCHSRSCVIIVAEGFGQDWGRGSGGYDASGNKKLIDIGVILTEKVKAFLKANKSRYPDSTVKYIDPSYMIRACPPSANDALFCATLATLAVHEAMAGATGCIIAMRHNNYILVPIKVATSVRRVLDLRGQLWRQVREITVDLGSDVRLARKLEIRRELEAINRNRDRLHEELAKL
# Chain of Vitamin D3 receptor (Homo sapiens) (P11473 whole entry, looked up): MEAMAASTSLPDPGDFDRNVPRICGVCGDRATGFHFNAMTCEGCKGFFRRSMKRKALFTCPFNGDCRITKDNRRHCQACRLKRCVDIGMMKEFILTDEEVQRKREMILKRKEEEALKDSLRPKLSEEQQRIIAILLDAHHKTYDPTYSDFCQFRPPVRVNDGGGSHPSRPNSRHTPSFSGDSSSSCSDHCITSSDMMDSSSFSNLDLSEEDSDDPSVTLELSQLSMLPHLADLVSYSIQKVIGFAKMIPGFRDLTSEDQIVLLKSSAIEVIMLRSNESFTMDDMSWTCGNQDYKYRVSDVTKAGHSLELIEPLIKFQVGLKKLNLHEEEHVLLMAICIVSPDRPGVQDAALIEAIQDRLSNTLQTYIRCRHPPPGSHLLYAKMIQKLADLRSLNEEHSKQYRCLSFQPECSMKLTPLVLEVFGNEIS
smiles,measurement,setting,value
Cc1ccc2cc3c(ccc4ccccc43)c3c2c1CC3,Potency,[1],inactive
same,activation,[2],4.51% (inactive)
same,outcome,[3],inactive
same,Potency,[4],8.91 µM (active)
same,max response,[5],-0.967% (inactive)
same,max response,[6],-7.15% (inactive)
same,outcome,[7],inactive
Cc1ncc(C[n+]2csc(CCO)c2C)c(=O)[nH]1,"parasite growth, % of DMSO control",[8],96.7%
same,"parasite growth remaining, % of DMSO control (lower = more inhibition)",[9],104%
same,"parasite growth, % of control (lower = inhibition)",[10],113%
CCN1C[C@]2(COC)[C@H](O)C[C@H](OC)[C@]34C1C([C@H](OC)[C@H]23)[C@]1(OC(C)=O)C2[C@@H](OC(=O)c3ccccc3)C(O)(C[C@H]24)[C@@H](OC)[C@@H]1O,Potency,[11],inactive
same,Potency,[12],inactive
same,Potency,3D7,inactive
same,Potency,CP266,inactive
same,Potency,FAB9,inactive
same,Potency,PC15,inactive
same,Potency,PC49,inactive
CC(C)(c1ccc(OCC2CO2)cc1)c1ccc(OCC2CO2)cc1 (stereo not given),Potency,[1],31.6 µM [inconclusive] (active)
same,activation,[2],-1.68% (inactive) and 2.51% (inactive)
same,outcome,[3],inactive
same,activation,[4],-0.167% (inactive) and 1.71% (inactive)
same,max response,[5],-4.29% (inactive) and -0.125% (inactive)
same,max response,[6],-3.1% (inactive)
same,outcome,[7],inactive
O=C1CC[C@@]2(O)[C@H]3Cc4ccc(O)c5c4C2(CCN3CC2CC2)[C@H]1O5,"parasite growth, % of DMSO control",[8],101%
same,"parasite growth remaining, % of DMSO control (lower = more inhibition)",[9],82%
same,"parasite growth, % of control (lower = inhibition)",[10],59.1%
O=C(O)c1ccccc1-c1c2cc(Br)c(=O)cc-2oc2[c]([Hg])c(O)c(Br)cc12,Potency,[12],inactive
same,Potency,CP194,inactive
same,Potency,FAB9,inactive
same,Potency,GB4,inactive
same,Potency,W2,inactive
CC(C)[C@@]1(NC(=O)[C@H]2CC3c4cccc5[nH]cc(c45)C[C@H]3N(C)C2)O[C@@]2(O)C3CCCN3C(=O)[C@@H](Cc3ccccc3)N2C1=O (stereo not given in full),Potency,[11],inactive
same,Potency,3D7,2.24 µM (active)
same,Potency,CP194,6.75 µM (active)
same,Potency,CP266,6.01 µM (active)
same,Potency,GB4,3.01 µM (active)
same,Potency,PC15,1.78 µM (active)
same,Potency,PC49,3.16 µM (active)
same,Potency,W2,0.953 µM (active)
